Reference: PubChem BioAssay (NCATS)
Records with an inconclusive call do not appear. Where a call stands in place of a potency, no number is given. Activity calls are given as the source filed them. Unless noted, the call rests on the fitted dose curve; in most records, active means well fitted curve in the direction sought with a large enough effect; inconclusive means small, poorly fitted or top-dose-only effect, or another doubt; inactive means no such curve, though single readings can be large; an effect the other way counts as inactive or inconclusive.

Experiments:
[1] = Identifying Small Molecule Inhibitors of Pancreatic Cancer Stem Cells (A2780, Spheroid) (AID 1259357);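 further: compound exposure lasted 48 h before the ATP luminescence read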
In short: (§1)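 Spheroids grown 14 days in stem cell media on hydrogel-coated nonadherent plates; 2D lines seeded directly. Compounds added after 4 h attachment, 48 h at 37C, 5% CO2; CellTiter-Glo luminescence normalized to DMSO (no inhibition) and no-cell wells (full inhibition).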

[2] = Identifying Small Molecule Inhibitors of Pancreatic Cancer Stem Cells (SN12C, Adherent) (AID 1259358);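 further: cell survival measured after 48 h of compound exposure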
Excerpt: Progenitor-like cancer cells, often referred to as cancer stem cells (CSC), are believed to be the drivers of therapeutic resistance and rapid recurrence. CSCs are postulated to reside in specific niches characterized by low oxygen tension, limited nutrient supply, and high redox load. Selectively targeting CSC, alone or in combination with cytotoxic agents, as a means to produce durable remissions is an appealing concept. Modeling these cells in in vitro setting is an important step in finding new therapies and/or targets. Multiple reports highlight that forcing cells in culture into 3-dimensionaly architectures (spheroids) re-establishes key progenitor-like transcriptional signatures. Pancreatic cancer is among the diseases with the most dismal outlook which is driven, largely, by recurance following front-line therapies. […]
Multicellular tumor spheroids from Panc1, MiaPaCa-2, and the primary low-passage tissue culture line SB.06 were seeded in stem cell media (SCM) in nonadherent 6-well plates coated with hydrogel (Corning Life Sciences, Chelmsford, Mass) and pancreatic spheres generated for 14 days before screening. […] Plates were incubated at room temperature for 10 minutes prior to reading the luminescence on the Viewlux (PerkinElmer). […]

[3] = Identifying Small Molecule Inhibitors of Pancreatic Cancer Stem Cells (SN12C, Spheroid) (AID 1259360)
In short: as §1

[4] = Identifying Small Molecule Inhibitors of Pancreatic Cancer Stem Cells (A278, Adherent) (AID 1259361);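 further: viability read after 48 h compound exposure; nearly all actives have a fitted effect of over 35% in size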
In short: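 Monolayer and spheroid cultures are compared. Spheroids form over 14 days in stem cell medium on hydrogel-coated low-attachment plates, then are exposed to compound for 48 h before CellTiter-Glo luminescence.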

[5] = Natriuretic polypeptide receptor (hNpr1) antagonism - Pilot counterscreen GloSensor control cell line (AID 1347045; calls by dose curve; further: series mostly up to about 38 µM)
In short: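 Control counterscreen: luciferase cGMP-biosensor HEK293 cells (no Npr1) received compound for 30 min at room temperature after GloSensor substrate loading. Luminescence was measured before and 20 min after soluble guanylyl cyclase activation by 50 uM nitroprusside.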

[6] = biological target: Atrial natriuretic peptide receptor 1 (Homo sapiens) (UniProt P16066); assay: Natriuretic polypeptide receptor (hNpr1) antagonism - Pilot screen (AID 1347049; calls by dose curve;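 further: agonist-evoked cGMP luminescence read 20 min after hNppA addition; series mostly up to about 58 µM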)
In short: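 cGMP-sensor HEK293/hNpr1 cells, 1500/well, plated overnight at 37C. 2% GloSensor reagent, 2 h RT. Compound (23 nL pin transfer) 30 min RT, baseline luminescence pre-read. 0.1 nM hNppA, 20 min RT, post-read.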

[7] = qHTS assay to identify small molecule inhibitors of chordoma cells - UCH-1 (AID 1259355); further: nearly all actives have a fitted effect of over 55% in size
In short: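 Screening used approved and investigational drugs in 15-point titration against 800 seeded cells per well. A fixed combination of auranofin with camptothecin, doxorubicin, rubitecan and topotecan followed compound addition, and growth was scored by CellTiter-Glo after 48hr.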

[8] = qHTS assay to identify small molecule inhibitors of chordoma cells - UCH-2 (AID 1259356); further: series mostly up to about 46 µM
[9] = P-glycoprotein substrates identified in KB-8-5-11 adenocarcinoma cell line, qHTS therapeutic library screen (AID 1346987); further: nearly all actives have a fitted effect of over 65% in size; further: potency means the concentration at half of the fitted maximal effect
In short: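 Compounds are pinned in dose-response onto KB-8-5-11 cells (500 cells/well, colchicine-free medium) and left 72 h at 37 degree C. CellTiter-Glo luminescence then yields AC50 values.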

Sequence of Atrial natriuretic peptide receptor 1 (Homo sapiens) (P16066 whole entry, looked up): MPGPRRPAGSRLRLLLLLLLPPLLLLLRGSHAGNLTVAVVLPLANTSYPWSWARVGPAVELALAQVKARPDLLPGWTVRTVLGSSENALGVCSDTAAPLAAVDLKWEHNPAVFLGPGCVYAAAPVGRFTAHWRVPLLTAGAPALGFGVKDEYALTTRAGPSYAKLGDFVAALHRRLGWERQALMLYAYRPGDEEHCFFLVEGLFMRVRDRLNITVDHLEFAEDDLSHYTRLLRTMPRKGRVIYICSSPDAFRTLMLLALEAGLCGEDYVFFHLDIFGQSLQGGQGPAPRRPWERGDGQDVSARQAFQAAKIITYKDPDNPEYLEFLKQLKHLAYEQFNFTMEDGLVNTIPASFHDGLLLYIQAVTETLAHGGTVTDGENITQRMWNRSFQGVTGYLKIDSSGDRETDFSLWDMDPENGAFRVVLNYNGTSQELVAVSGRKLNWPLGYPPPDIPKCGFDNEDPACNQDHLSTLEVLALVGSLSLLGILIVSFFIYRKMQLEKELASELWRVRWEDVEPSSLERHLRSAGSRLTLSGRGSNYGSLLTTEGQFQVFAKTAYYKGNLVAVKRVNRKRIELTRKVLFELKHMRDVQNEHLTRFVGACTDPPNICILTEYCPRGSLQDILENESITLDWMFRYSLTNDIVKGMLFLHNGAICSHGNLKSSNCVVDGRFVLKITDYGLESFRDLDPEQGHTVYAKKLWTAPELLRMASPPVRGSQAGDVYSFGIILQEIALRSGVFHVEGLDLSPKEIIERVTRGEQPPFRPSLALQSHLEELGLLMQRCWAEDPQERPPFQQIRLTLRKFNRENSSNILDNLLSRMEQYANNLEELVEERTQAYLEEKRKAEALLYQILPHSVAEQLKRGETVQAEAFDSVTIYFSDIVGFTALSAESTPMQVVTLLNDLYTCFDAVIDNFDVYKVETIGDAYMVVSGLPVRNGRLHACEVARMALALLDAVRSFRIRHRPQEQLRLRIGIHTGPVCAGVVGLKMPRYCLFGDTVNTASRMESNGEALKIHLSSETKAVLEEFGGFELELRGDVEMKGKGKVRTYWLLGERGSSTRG

## O=C(O)c1nn(Cc2ccc(Cl)cc2Cl)c2ccccc12
[1]
  outcome: inactive
[2]
  outcome: inactive
[3]
  outcome: inactive
[4]
  outcome: inactive
[5]
  outcome: inactive
[6]
  outcome: inactive

## CCOC(=O)c1cncn1C(C)c1ccccc1 (centres undefined)
[7]
  Potency: inactive
[8]
  Potency: inactive
[9]
  Potency: inactive

## CN1[C@@H]2CC[C@H]1CC(OC(=O)c1cc(Cl)cc(Cl)c1)C2 (some centres undefined)
[8]
  Potency: inactive

## C[N+]1(CCC(C(N)=O)(c2ccccc2)c2ccccc2)CCCCC1
[7]
  Potency: inactive
[8]
  Potency: inactive
[9]
  Potency: inactive

## Clc1ccc(C(OCCN2CCCCC2)c2ccccc2)cc1 (centres undefined)
[8]
  Potency: inactive

## OC(c1ccccc1)(c1ccccc1)C1CCNCC1
[7]
  Potency: inactive
[8]
  Potency: inactive
[9]
  Potency: inactive

## CC(C)NCC(O)c1ccc(N)c(C#N)c1 (centres undefined)
[7]
  Potency: inactive
[8]
  Potency: inactive
[9]
  Potency: inactive

## COc1cc(N)c(Cl)cc1C(=O)NC1CN2CCC1CC2 (centres undefined)
[7]
  Potency: inactive
[8]
  Potency: inactive
[9]
  Potency: inactive

## CN(C)C(=S)SSC(=S)N(C)C
[8]
  Potency: inactive

## C[C@]12CC[C@H]3[C@@H](CC=C4C[C@@H](O)CC[C@@]43C)[C@@H]1CC[C@@H]2O
[7]
  Potency: inactive
[8]
  Potency: inactive
[9]
  Potency: 11.6 µM (active)

## CN1C(=O)CN=C(c2ccccc2)c2cc([N+](=O)[O-])ccc21
[8]
  Potency: inactive

## CN1CCc2cc(Cl)c(O)cc2[C@H]2c3ccccc3CC[C@@H]21
[7]
  Potency: inactive
[8]
  Potency: inactive
[9]
  Potency: inactive

## CCCCCCCCCCCC[N+](C)(C)CCOc1ccccc1
[8]
  Potency: inactive
[9]
  Potency: inactive

## CCC1(CC)C(=O)NC(=O)NC1=O
[7]
  Potency: inactive
[8]
  Potency: inactive
[9]
  Potency: inactive

## N#Cc1nn(-c2c(Cl)cc(C(F)(F)F)cc2Cl)c(N)c1S(=O)C(F)(F)F (centres undefined)
[7]
  Potency: inactive
[8]
  Potency: inactive
[9]
  Potency: inactive

## COC(=O)C1=CCCN(C)C1
[7]
  Potency: inactive
[8]
  Potency: inactive
[9]
  Potency: inactive
[5]
  outcome: inactive
[6]
  outcome: inactive
